HEK293 cAMP ctrl – raises cAMP in parental HEK293 cells, TSHR agonist counter-screen | parental HEK293 CNG cAMP sensor, membrane potential fluorescence | Potency, µM (top dose mostly 57.1 µM), for the others: at the highest dose activation, most hits filed as activators | actives 2.5% (n = 73,000) | AID 938; active means well fitted activation curve with a large enough effect; inconclusive means small, poorly fitted or top-dose-only effect; inactive means no such curve, though single readings can be large or run the other way; further: % of control where 0% means no effect; nearly all actives have a fitted effect of over 55% in size
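Counterscreen for endogenous-receptor signalling: CNG-channel HEK 293 cells report cAMP rise by membrane depolarization. After 60 min dye equilibration with 100 uM RO 20-1724, compounds incubated 30 min before bottom-read fluorescence at 590 nm.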
GBA mod – modulators of human glucocerebrosidase | actives 1.1% (n = 48,000) | purified enzyme, resorufin glucoside fluorescence (screen aimed at inhibitors), 20 min | Potency, µM; in the data active means potency below about 15 µM; inconclusive means mostly about 16 µM to 33 µM;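 further: the screen sought inhibitors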
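Wild-type enzyme at 0.2 nM final in 50mM citric acid/KH2PO4, 10mM sodium taurocholate, 0.01% tween-20, pH 5.9, with resorufin beta-D-glucopyranoside at 30 uM final. Compounds titrated, 20 min at RT, red fluorescence read; AC50 from titration.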
PK Bst – modulators of Bacillus stearothermophilus pyruvate kinase. actives 1.2% (n = 51,000). Potency, µM. purified pyruvate kinase, luminescence ATP production; ribose 5-phosphate activator present at AC10; in the data active means potency below about 11 µM; inconclusive means mostly about 12 µM to 25 µM;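 the screen sought inhibitors and activators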;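 further: scaled between full activation by ribose 5 phosphate and full inhibition by luteolin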
TSHR ag – TSH receptor (human) agonism; P16473; HEK293-CNG-TSHR cells (CNG channel as cAMP sensor), membrane potential dye, cAMP; Potency, µM (doses to about 57.1 µM), without a hit: at the top dose activation, hits mostly activators; actives 0.48% (n = 73,000); AID 926; active means well fitted activation curve with a large enough effect in the main read-out, with a control signal flat, not every such curve was filed as active; inconclusive means small, poorly fitted or top-dose-only effect, or a change in a side signal; inactive means no such curve, though single readings can be large or run the other way; % of control where 0% means no effect;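 further: the control signal comes from parental cells without the receptor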
Target sequence (P16473 whole entry, looked up): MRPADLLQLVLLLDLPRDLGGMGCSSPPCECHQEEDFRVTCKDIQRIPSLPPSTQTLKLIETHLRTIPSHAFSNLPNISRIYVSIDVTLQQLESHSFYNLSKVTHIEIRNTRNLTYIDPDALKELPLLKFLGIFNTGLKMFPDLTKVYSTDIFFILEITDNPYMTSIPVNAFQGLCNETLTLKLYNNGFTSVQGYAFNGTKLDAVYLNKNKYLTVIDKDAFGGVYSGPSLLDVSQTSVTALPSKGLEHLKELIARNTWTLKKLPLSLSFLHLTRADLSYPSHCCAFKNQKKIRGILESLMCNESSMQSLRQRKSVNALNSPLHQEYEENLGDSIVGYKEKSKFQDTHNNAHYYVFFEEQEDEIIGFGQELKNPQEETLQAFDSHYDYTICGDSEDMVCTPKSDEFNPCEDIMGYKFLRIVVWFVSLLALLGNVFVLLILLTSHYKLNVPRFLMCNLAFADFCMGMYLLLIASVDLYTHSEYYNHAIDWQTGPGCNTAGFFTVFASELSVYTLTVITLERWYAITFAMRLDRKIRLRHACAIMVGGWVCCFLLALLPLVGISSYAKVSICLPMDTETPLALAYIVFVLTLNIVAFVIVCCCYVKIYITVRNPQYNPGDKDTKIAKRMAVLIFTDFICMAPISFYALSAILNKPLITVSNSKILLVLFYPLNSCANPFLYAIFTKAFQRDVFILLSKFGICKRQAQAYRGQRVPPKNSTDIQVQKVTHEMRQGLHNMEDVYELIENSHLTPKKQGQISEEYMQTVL
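HEK 293 cells stably expressing TSHR and a modified CNG channel, with CNG-only parental cells as counterscreen, were preloaded 60 min at room temperature with membrane potential dye containing 100 uM RO 20-1724. Compound exposure was 30 min, and depolarization was read as fluorescence at 590 nm.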
Active calls of the source: *; i = inactive; u = inconclusive; x = no result given; ! = not active in a repeat; [ ] = remark or other dose. Compounds with a hit are over-represented: about 4% of the library has one in this group of screens. Potency means the concentration at half of the fitted maximal effect.

SMILES | HEK293 cAMP ctrl | GBA mod | PK Bst | TSHR ag
O=C(O)c1ccc(C(=O)c2ccccc2)c(C(=O)O)c1 | 7%[11.4 µM] | x | x | -1%[11.4 µM]
CC(C)Oc1ccc(NC(=O)c2ccncc2)cc1 | 0% | 7.9* | >11 | 10%
CC(=O)Nc1ccc(-c2nc(C)c(C(C)=O)n2O)cc1 | 29% | x | 6.6* | 4%
Cc1c(C(=O)OCc2ccccc2)nnn1-c1nonc1N | 7% | >77 | >57 | 9%
O=C1c2ccccc2C(=O)C1c1ccc2ccccc2n1 | 21% | x | 1.1* | -7%
O=C(NCc1ccco1)C(c1cccs1)N(C(=O)Cc1cccs1)c1ccccc1 (stereo unspecified) | 13µM* | >77 | >57 | u
Cc1ccc(-c2noc(CCC(=O)NCCN3CCOCC3)n2)cc1 | 3% | u | >57 | -7%
Nc1ncnc2nn([C@H]3O[C@@H](CO)[C@@H](O)[C@H]3O)nc12 | 4%[11.4 µM] | x | x | -8%[11.4 µM]
C[C@]12C=CC(=O)C=C1CC[C@@H]1[C@H]3C[C@@H](O)[C@](O)(C(=O)CO)[C@]3(C)C[C@H](O)[C@]12F | -1% | x | x | 5%
O=C(O)Cc1cccnc1 | 1%[11.4 µM] | x | x | -3%[11.4 µM]
Cc1cc(NC(=O)c2sc(Nc3cccc(C(F)(F)F)c3)nc2N)no1 | -28% | 12* | x | -31%
CN(C)c1ccc(-c2nccc(NCCN3CCOCC3)n2)cc1 | -3% | x | x | 8%
O=C(Nc1ccccc1)N1CCn2c1nc1ccccc12 | 0% | >77 | 9.7* | 19%
O=c1c2ccccc2nc2c3ccccc3c3nncn3n12 | -2% | >77 | 0.9* | 8%
CCC(C)C1C(C#N)=C(N)Oc2n[nH]c(-c3ccccc3)c21 (stereo unspecified) | 25µM* | x | x | u
Cc1ccc(C)c(N2CCN(C(=O)c3ccc(CS(=O)(=O)c4ccccc4C)o3)CC2)c1 | u | i | >57 | u
COc1cccc(/C=N/NC(=O)c2cc(-c3ccc(C)cc3)n[nH]2)c1O | 14% | x | x | 24%
CCOC(=O)C1CCN(S(=O)(=O)c2cn(C)c(=O)n(C)c2=O)CC1 | 16µM* | x | x | u
O[C@@H](c1cc(-c2ccccc2)nc2c1ccc1ccccc12)[C@@H]1CCCCN1 | -2%[11.4 µM] | x | x | 10%[11.4 µM]
Cc1cc(N2CCN(c3ccccc3)CC2)n2c(n1)nc1ccccc12 | 25µM* | x | >57 | u
Cc1ccc(SCN2CCCCC2)cc1 (tested in a mixture with another compound) | -10%[11.4 µM] | x | x | -3%[11.4 µM]
c1ccc(Cc2nn3c(COc4ccccc4)nnc3s2)cc1 | 1% | >77 | >57 | -2%
COC(=O)c1cc(COc2ccc3oc(C)c(C(=O)OC)c3c2)c(C)o1 | 16µM* | x | x | u
CC(C)OC(=O)CSc1nc2cccnc2n1C1CCCCC1 | 16µM* | >77 | >57 | u
O=C(O)c1cc(S(=O)(=O)Nc2cccc(F)c2)ccc1Cl | -9% | x | x | 4%
SMILES | HEK293 cAMP ctrl | GBA mod | PK Bst | TSHR ag
NC(=O)c1cnn2c(C(F)(F)F)cc(-c3ccc(F)cc3)nc12 | -5% | >77 | 2.7* | 8%
CCOc1ccc2[nH]c(=O)c(C(c3nnnn3Cc3ccco3)N3CCCC(C)C3)cc2c1 (stereo unspecified) | 7.9µM* | i | >57 | u
Cc1cccc(CNc2cc(-c3ccccc3CN(C)C)ncn2)c1 | 29% | x | x | 28%
COc1ccc(CNC(=O)[C@H](C)[C@@H]2C[C@@]2(C)[C@@H](NC(=O)OCc2ccccc2)c2ccccc2)cc1OC | 29% | x | x | x
Cc1cc2cc(CN(Cc3ccc4c(c3)OCO4)C(=O)c3cnccn3)c3nnnn3c2cc1C | 32µM* | >77 | >57 | u
Cc1ccc(S(=O)(=O)OCC(=O)O)cc1 | 13%[11.4 µM] | x | x | 0%[11.4 µM]
Cc1ccccc1-c1nc(Nc2ccncc2)c2ccccc2n1 | 9% | x | x | 5%
FC(F)(F)c1ccccc1-c1ccc2ncnc(NC3CCNCC3)c2c1 | 10% | x | x | 4%
O=C1c2cccc3c(Cl)ccc(c23)C(=O)N1O | -55% | >77 | 5.1* | u
CC(C)N(Cc1nc(-c2ccc(Cl)cc2)no1)C(=O)CCC1CCCC1 | 20µM* | x | x | u
CC(C)C(C)(C#N)NC(=O)CSc1nc2scc(-c3ccco3)c2c(=O)n1-c1ccccc1 (stereo unspecified) | 10% | 15* | >57 | x
OCC1OC(C#Cc2ccccc2)C=CC1O (stereo unspecified) | -4%[11.4 µM] | x | x | -2%[11.4 µM]
COc1ccc2[nH]c3c(c2c1)CCn1c-3nc2ccccc2c1=O | 15% | >77 | 0.2* | -6%
COc1ccc(-c2cc(-c3ccccc3)nc(N3CCCC3)n2)cc1OC | 11%[11.4 µM] | x | x | 3.2µM*
CCCn1c(=O)[nH]c2nc(-c3ccc(S(=O)(=O)O)cc3)[nH]c2c1=O | 9% | x | x | x
Cc1ccc(S(=O)(=O)N[C@H]2COC(=O)CC=C[C@@H](C)[C@H]3C=C[C@H](O)[C@@H](COC(=O)CC=C[C@H]2C)O3)cc1 | -2%[11.4 µM] | x | x | -7%[11.4 µM]
CCCn1c(-c2ccc(F)cc2)nc2c(NCCCN(CCO)CCO)nc(C)nc21 | 27% | x | x | 16%
CCCS(=O)(=O)N1CCN(C(=O)c2cccnc2)CC1 | -2% | x | x | 1%
CN(C)CCCCN1CCc2c(n(C)c3ccccc23)C1=O | 12%[11.4 µM] | x | x | 4%[11.4 µM]
CC1CCc2cccc3c2N1c1cc(C#N)c(C#N)cc1O3 (stereo unspecified) | 3% | 5* | i | 20%
C=Cc1ccccc1C=C | -1% | x | x | -9%
CCOC(=O)c1ccc(Oc2nc(NC)nc(SC)n2)cc1 | 2% | >77 | >57 | 3%
O=C(CSCc1cnn(-c2ccccc2)c1-n1cccc1)NCc1ccc2c(c1)OCO2 | 32µM* | >77 | >57 | u
CCCCOc1ccc(C2C3CN(C(=O)OCC)CC=C3C(C#N)=C(N)C2(C#N)C#N)cc1OC (stereo unspecified) | 13% | 15* | x | 12%
COc1ccc(-c2cc(N)n(S(=O)(=O)c3c(F)c(F)c(F)c(F)c3F)n2)cc1OC | 12% | >77 | i | 0.79µM*
SMILES | HEK293 cAMP ctrl | GBA mod | PK Bst | TSHR ag
CCN1CCN(c2cc(C)c3cc(NC(=O)c4ccc5c(c4)OCO5)ccc3n2)CC1 | 4% | x | x | -6%
O=C1c2oc3ccc(Br)cc3c(=O)c2C(c2cccnc2)N1Cc1ccco1 (stereo unspecified) | 3% | >77 | >57 | x
C=C(C)C(=O)OCC1CN2C(CCC(C)C2c2ccc(Br)cc2)C(=O)O1 (stereo unspecified) | 1.6µM*! | x | x | u
Nc1nc(CN2CCN(c3ccccc3F)CC2)nc(Nc2ccccc2)n1 | -1% | 2.3* | >57 | 4%
CCN(CC)S(=O)(=O)c1cccc(-c2nnc(SC(C)C#N)n2Cc2ccccc2)c1 (stereo unspecified) | 25µM* | >77 | >57 | u
Cc1cccc(N2CCN(C(=O)c3ccc(CS(=O)(=O)c4ccccc4C)o3)CC2C)c1 (stereo unspecified) | 25µM* | u | >57 | u
COc1cccc2c1[C@H](CO)N1[C@H](C#N)[C@@H]3C[C@H](C(=O)O)[C@@H]([C@@H]1C2)N3C | 3%[11.4 µM] | x | x | 0%[11.4 µM]
[O-][n+]1onc2c1CCc1nnc(-c3ccccc3)cc1-2 | -2% | >77 | >57 | 1%

Screening results deposited in PubChem BioAssay by National Center for Advancing Translational Sciences (NCATS).
